The first test addresses ATG16L1. Put plainly: pooled miR-30 sensor sort-seq; sequence = guide strand. The following applies: shRNA.
Consider TATCATTGCAACTGGATCCTGC, for which the sensor-assay potency score (higher = more potent) amounted to 0.235.

TTGTAGCTGATTGTCATTCCAT had a sensor-assay potency score (higher = more potent) of -0.0295.

As for TTGCAAAATCATTTGAAGCTGC, the sensor-assay potency score (higher = more potent) came to 0.00437.

On to TTTCTTGTGTAATTCAGTCAGT, for which the sensor-assay potency score (higher = more potent) was -0.093.

The target of a further test is ATHL1. The description is as above. Particulars: shRNA.
TCCACAGTGAGTGACTCGGTGG showed a sensor-assay potency score (higher = more potent) of -1.15.

In turn, TTTTTGGCAAAGCTGCACCTGA returned a sensor-assay potency score (higher = more potent) of -0.809.

For TACCTTGATCTTGTCAGCCACC, the sensor-assay potency score (higher = more potent) was -0.985.

In turn, TCGAAATAGCTGCAGGTCCTGG came in with a sensor-assay potency score (higher = more potent) of -1.24.

TCGAGCTGTGACCTCCACGGTC returned a sensor-assay potency score (higher = more potent) of -1.01.

On to TTGATCTTGTCAGCCACCGCCA, for which the sensor-assay potency score (higher = more potent) is -0.876.

In turn, TAAATCTCCAGATTTTTCCTGC returned a sensor-assay potency score (higher = more potent) of 0.146.

As for TCAAAGGGTACCTTGATCTTGT, the sensor-assay potency score (higher = more potent) worked out at 0.372.

The sequence TACACAGAGTTGTTGACCCCTG yielded a sensor-assay potency score (higher = more potent) of -0.218.

Consider TGGAACATCAGGATACTCGGGA, for which the sensor-assay potency score (higher = more potent) is -0.126.

In the case of TTGGTGTACACAGAGTTGTTGA, the sensor-assay potency score (higher = more potent) is -0.594.

The target of a further test is ATOX1. Described as above. Particulars: shRNA.
The sequence ATACTTAACTCCTCCAAGCTTA had a sensor-assay potency score (higher = more potent) of -0.272.

Take TTTTCTTCAGGGTTGCAAGCAG: the sensor-assay potency score (higher = more potent) amounted to 0.404.

For the sequence TACTTAACTCCTCCAAGCTTAT, the sensor-assay potency score (higher = more potent) was -1.31.

Turning to TTGTTGGGCAGGTCAATGTCAT, the sensor-assay potency score (higher = more potent) was -0.613.

Turning to TAGGAAACAGTCTTTCCTGTTT, the sensor-assay potency score (higher = more potent) is -0.521.

Sequence TTTCTTCAGGGTTGCAAGCAGA registered a sensor-assay potency score (higher = more potent) of -1.16.

In turn, TGTCATACTTAACTCCTCCAAG gave a sensor-assay potency score (higher = more potent) of -0.838.

TAACTCCTCCAAGCTTATTGAG returned a sensor-assay potency score (higher = more potent) of -1.42.

For TCAATGCAGACCTTCTTGTTGG, the sensor-assay potency score (higher = more potent) was -0.56.

Take AATGCAGACCTTCTTGTTGGGC: the sensor-assay potency score (higher = more potent) was -0.556.

TTTCCTGTTTTCTTCAGGGTTG: the sensor-assay potency score (higher = more potent) is -0.588.

Sequence TTCAGCACAGCCTCCACAGGTC showed a sensor-assay potency score (higher = more potent) of -0.0676.

In the case of TTCAGGGTTGCAAGCAGAGTGT, the sensor-assay potency score (higher = more potent) was -1.04.

For TTCCTGTTTTCTTCAGGGTTGC, the sensor-assay potency score (higher = more potent) is -0.392.

As for AGTCTTTCCTGTTTTCTTCAGG, the sensor-assay potency score (higher = more potent) was -1.75.

Consider TCAGATTCAATGCAGACCTTCT, for which the sensor-assay potency score (higher = more potent) was -0.2.

As for TCAATGTCATACTTAACTCCTC, the sensor-assay potency score (higher = more potent) was -0.482.

In turn, ATGTCATACTTAACTCCTCCAA yielded a sensor-assay potency score (higher = more potent) of -0.956.

On to TTCAATGCAGACCTTCTTGTTG, for which the sensor-assay potency score (higher = more potent) is -0.466.

As for TTCTTCAGGGTTGCAAGCAGAG, the sensor-assay potency score (higher = more potent) was -0.987.

As for TATTGAGGACCCGAGAGACAGC, the sensor-assay potency score (higher = more potent) was -1.44.

TCCAAGCTTATTGAGGACCCGA yielded a sensor-assay potency score (higher = more potent) of -0.663.

For AAGCAGAGTGTCCATGCTGTGC, the sensor-assay potency score (higher = more potent) is -1.19.

As to AACTCCTCCAAGCTTATTGAGG, the sensor-assay potency score (higher = more potent) was -1.32.
Further: reference of the scale not given here.
